KCNQ2 pot = potentiators of rat KCNQ2 potassium channel; Potassium voltage-gated channel subfamily KQT member 2 (Rattus norvegicus), O88943; CHO-K1 KCNQ2, FluxOR thallium flux fluorescence; hits give high values; B-score at 10 µM; 310,000 tested, 0.54% active; AID 2239, 2010;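 active means fluorescence ratio B-score at least 3 SD of library B-scores, with initial fluorescence B-score within 3 of them, cut at about 5.3 in these data; same plate scores as AID 2156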;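 further: B-score of peak minus minimum over baseline fluorescence ratio after K+ and Tl+ stimulus; positive B-score means potentiation of KCNQ2 with more thallium influx and brighter signal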
KCNQ2 inh = rat KCNQ2 potassium channel inhibitors, primary screen, cell-based, CHO-K1, FluxOR thallium flux, B-score; B-score at 10 µM; 20 min; hits give low values; Potassium voltage-gated channel subfamily KQT member 2 (Rattus norvegicus), O88943; 310,000 tested, 1.1% active;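 active means fluorescence ratio B-score at most minus 3 library SDs, with starting brightness B-score within 2 library SDs, cut at about -5.5 in these data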
* marks the source's active call; other numbers are inactive results; i = inactive; nt = no result shown. In the library only some 1.6% were active in any assay of this set; here they are far more common.

SMILES	KCNQ2 pot	KCNQ2 inh
COc1ccc(C)cc1Nc1n[n+](-c2ccccc2)c(-c2ccc(OC)c(OC)c2OC)s1	nt	i
Cn1ccnc1SCC(=O)Nc1cc(F)ccc1F	nt	i
COc1ccc(/C=N/NC(=O)NC23CC4CC(CC(C4)C2)C3)c(OC)c1	nt	i
CN(CC(=O)Nc1ccccc1Sc1ccccc1)Cc1nc2ccccc2c(=O)[nH]1	nt	i
Cc1ccc(NC(=O)CN2CCN(C)CC2)cc1Br	0.94	i
O=C(COC(=O)Cc1ccc(Cl)cc1)Nc1ccc(OC(F)F)cc1	nt	i
CN(CCc1ccccc1)C1CCCN(S(=O)(=O)N(C)C)C1 (stereo not given)	1.02	i
CC1=NN(C(=O)c2c(Br)c(C)nn2C)C(O)(C(F)(F)F)C1 (stereo not given)	10.6*	i
CCOC(=O)CNC(=S)N(Cc1ccco1)Cc1ccccc1Cl	-6.49	-6.49*
c1ccc(Nc2scc(-c3ccccc3)[n+]2Cc2ccco2)cc1	-6.44	-6.44*
O=Nc1c(O)n(Cc2ccc(Cl)cc2Cl)c2ccccc12	-7.99	-7.99*
O=Nc1c(O)n(Cc2cccc(Cl)c2)c2ccccc12	nt	i
CC(=O)Nc1ccc(SCC(=O)Nc2cc(C)on2)cc1	1.15	i
CCN(CC(=O)Nc1ccc(NC(C)=O)cc1)C(=O)CSCc1c(C)noc1C	nt	i
Cc1cc(NC(=O)CSc2nnc(CNC(=O)c3ccc(C(C)(C)C)cc3)o2)no1	-6.43	-6.43*
Cc1ccc(/C=C2\SC(N3CCCCC3)=NC2=O)cc1	0.15	i
Cn1c(=O)c2sccc2n2c(CCCC(=O)NC3CCN(Cc4ccccc4)CC3)nnc12	nt	i
COc1ccc(S(=O)(=O)Nc2ccccc2N2CCOCC2)cc1[N+](=O)[O-]	nt	i
CC(=O)c1ccc(NC(=O)CSc2nc(C3CC3)nc3ccccc23)cc1	1.11	i
COC(=O)c1cc(NS(=O)(=O)c2ccc(NC(C)=O)cc2)cc(C(=O)OC)c1	nt	i
Cc1c(C)n(C)c2ccc(C(=O)N3CCN(c4ccccc4)CC3)cc12	nt	i
CC(C)(C)N/N=C1\CC(c2ccccc2)Oc2ccccc21 (stereo not given)	-7.17	-7.17*
CC(C)(C)N(Cc1ccccc1)C(=O)CCc1ccccc1	-6.58	-6.58*
O=C(Nc1ccc(F)c(F)c1)c1ccc(F)c(S(=O)(=O)N2CCC3(CC2)OCCO3)c1	5.44*	i
COc1cccc(CN=C2Nc3ccccc3CS2)c1	nt	i
SMILES	KCNQ2 pot	KCNQ2 inh
COC(=O)Cc1c(C(=O)OC)nnn1-c1cccc(C(F)(F)F)c1	0.01	i
CCOc1ccc(NC(=O)CSc2nnc(CNC(=O)c3ccco3)o2)cc1	1.19	i
OCC1CCCCN1CC(O)COC(c1ccc(F)cc1)c1ccc(F)cc1 (stereo not given)	nt	i
O=C(Cn1c(=O)c2cccn2c2cccnc21)N1CCN(c2ccccc2F)CC1	nt	i
O=C(O)CCCNC(=O)c1nn(Cc2ccccc2)c(=O)c2ccccc12	nt	i
COc1cc(C(=O)N2CCCN(C)CC2)cc(OC)c1C	nt	i
Oc1c(Br)cc(Cl)cc1C=Nc1ccccc1Br	8.36*	i
CC1(O)c2ccccc2C(=O)N1Cc1ccccc1 (stereo not given)	0.05	i
O=C(Nc1ccc2c(c1)OCCO2)c1cc2sccc2n1Cc1ccc(F)cc1	-6.14	-6.14*
CC(=O)OC(COc1ccccc1)Cn1cnc2cc(C)c(C)cc21 (stereo not given)	1.21	i
COc1ccc(OC)c(C(=O)CSc2nccc(-c3ccc(Br)cc3)n2)c1	-6.4	-6.4*
CCn1c(CCC(=O)N(C)CC(=O)Nc2cccc(F)c2)nc2cc(S(=O)(=O)N(C)C)ccc21	0.43	i
COc1cccc(CN2CCN(C(=O)c3cc(-c4cccnc4)nc4ccc(C)cc34)CC2)c1	-7.35	-7.35*
Cc1n[nH]c(=O)c2c(NC(=O)CSc3nc4ccccc4c(=O)n3C(C)C)oc(C)c12	0.11	i
O=C1OCC2=C1C(c1ccc(F)cc1)CC(=O)N2c1ccccc1 (stereo not given)	1.91	i
CC(C)c1nc2ccccc2c2nnc(SCC(=O)NCc3ccco3)n12	nt	i
CC(Oc1cccc(Cl)c1)C(=O)Nc1ccc(N2CCOCC2)cc1N1CCOCC1 (stereo not given)	nt	i
Cc1cc(C)c(S(=O)(=O)N2CCN(C(=O)c3ccc4c(c3)OCO4)CC2)c(C)c1	nt	i
O=C(NCC(=O)N(Cc1ccccc1)C(C(=O)NCC1CCCO1)c1ccccc1)c1cccs1 (stereo not given)	-5.57	-5.57*
Cc1ccc(O)c(C2=NNC(c3ccc(Cl)cc3)C2)c1 (stereo not given)	nt	i
Cn1c(CC(=O)Nc2ccccc2)c(Sc2ccccc2)c2ccccc21	-6.15	-6.15*
COc1ccc(NC(=O)c2cc(C)no2)cc1Cl	nt	i
